Common to all, as to assay: growth (OD600 after 10 h); higher = more growth (less inhibition)
In assay [1] the test system is E. coli TESEC Alr+ wild-type control. The following applies: compound 0.1 mM; raw OD600 reference: median of DMSO wells 0.241, cell-free background 0.041. As to the method:
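TESEC Mtb Alr E. coli, or the Alr+ wild-type control, in 384-well plates with Prestwick library compounds at 0.1 mM and 1% DMSO, across arabinose induction levels of 1E3 to 1E7 nM. Growth is read as OD600 after 10 h at 37 °C in triplicate biological replicates.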

In another assay the test system is E. coli TESEC Mtb Asd. The following applies: compound 0.1 mM. The procedure: (§1)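 TESEC E. coli strains in which the native enzyme is deleted and replaced by arabinose-inducible Mtb Asd, DapB, CysH or TrpD, each grown in its selective medium. Strains were screened against the Prestwick library at 0.1 mM and 1% DMSO in 384-well format at low and high arabinose induction. Growth is read as OD600 after 10 h in triplicate.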

Assay [2] deals with E. coli TESEC Alr+ wild-type control. The following applies: compound 0.1 mM; raw OD600 reference: median of DMSO wells 0.49, cell-free background 0.052. As to the method:
(§2)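 TESEC Mtb Alr E. coli (ΔaraC ΔtolC ΔentC Δalr ΔdadX, arabinose-inducible Mtb Alr) or the Alr+ wild-type control strain, grown in defined M9-fructose medium without D-alanine in 96-well plates with Prestwick library compounds at 0.1 mM and 1% DMSO. Low Alr induction is 0.1 µM arabinose and high induction is 10 mM arabinose.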

The next assay relates to E. coli TESEC Mtb Alr. The following applies: compound 0.1 mM. The procedure:
as §2

In a further assay the test system is E. coli TESEC Mtb DapB. Conditions: compound 0.1 mM. As to the method:
as §1

Where [3] appears, read: arabinose induction (level): High, raw OD600 reference: median of DMSO wells 0.331, cell-free background 0.041.
Where [4] appears, read: arabinose induction (level): Low, raw OD600 reference: median of DMSO wells 0.417, cell-free background 0.041.
Setting [5] is: arabinose 100 nM, raw OD600 reference: median of DMSO wells 0.413, cell-free background 0.052.
Where [6] appears, read: arabinose 10000000 nM, raw OD600 reference: median of DMSO wells […], cell-free background 0.052.
Where [7] appears, read: arabinose induction (level): High, raw OD600 reference: median of DMSO wells […], cell-free background 0.041.
[8] abbreviates: arabinose induction (level): Low, raw OD600 reference: median of DMSO wells 0.227, cell-free background 0.041.

Structures can show the parent of a compound that is named as a salt. ± gives the standard deviation of the averaged measurements.

For the compound `OCCN1CCN(CC/C=C2/c3ccccc3Sc3ccc(Cl)cc32)CC1` [Zuclopenthixol dihydrochloride], the growth amounted to 0.0505 ± 0.0052 in assay [1]; 0.205 ± 0.043 with E. coli TESEC Mtb Asd (setting [3]); 0.215 ± 0.011 in the assay on E. coli TESEC Mtb Asd (setting [4]); 0.049 ± 0.0005 in assay [2]; 0.156 ± 0.19 in the assay with E. coli TESEC Mtb Alr (setting [5]); 0.0523 ± 0.0015 in the assay on E. coli TESEC Mtb Alr (setting [6]).

With `CN(C)CCCN1c2ccccc2Sc2ccc(C(F)(F)F)cc21` [Triflupromazine hydrochloride], the growth in assay [1] is 0.0405 ± 0.00036; in the assay with E. coli TESEC Mtb Asd (setting [3]) it was 0.0504 ± 0.0028; with E. coli TESEC Mtb Asd (setting [4]) it was 0.0491 ± 0.0012; with E. coli TESEC Mtb DapB (setting [7]), 0.0483 ± 0.00081; in the assay with E. coli TESEC Mtb DapB (setting [8]) it was 0.211 ± 0.15; in the assay on E. coli TESEC Mtb Alr (setting [5]) it was 0.298 ± 0.21. In the assay with E. coli TESEC Mtb Alr (setting [6]), this compound had a growth of 0.0543 ± 0.0015.

For the compound `O=C(O)c1ccccc1C(=O)Nc1ccc(S(=O)(=O)Nc2nccs2)cc1` [Phthalylsulfathiazole], the growth came out at 0.245 ± 0.0086 in assay [1]; 0.468 ± 0.023 in the assay on E. coli TESEC Mtb Asd (setting [3]); 0.445 ± 0.036 with E. coli TESEC Mtb Asd (setting [4]); 0.212 ± 0.016 with E. coli TESEC Mtb DapB (setting [7]); 0.239 ± 0.01 in the assay with E. coli TESEC Mtb DapB (setting [8]); 0.405 ± 0.019 in the assay with E. coli TESEC Mtb Alr (setting [5]). Besides, the growth in the assay on E. coli TESEC Mtb Alr (setting [6]) amounted to 0.333 ± 0.0071.

Turning to `CC(C)(C)CC(C)(C)c1ccc(OCCOCC[N+](C)(C)Cc2ccccc2)cc1` [Benzethonium chloride], the growth in assay [1] is 0.0416 ± 0.00072; in the assay with E. coli TESEC Mtb Asd (setting [3]), 0.0499 ± 0.00098; with E. coli TESEC Mtb Asd (setting [4]), 0.0496 ± 0.0017; in assay [2] it was 0.04753 ± 0.00035; in the assay on E. coli TESEC Mtb Alr (setting [5]), 0.0552 ± 0.0016; with E. coli TESEC Mtb Alr (setting [6]), 0.0504 ± 0.00059.

In the case of `COc1cc(C(=O)NC2CCCNC2)cc(OC)c1OC` (configuration not stated) [Troxipide], the growth worked out at 0.225 ± 0.0045 in assay [1]; 0.353 ± 0.075 in the assay on E. coli TESEC Mtb Asd (setting [3]); 0.427 ± 0.057 with E. coli TESEC Mtb Asd (setting [4]); 0.504 ± 0.1 in assay [2]; 0.402 ± 0.014 with E. coli TESEC Mtb Alr (setting [5]); 0.359 ± 0.038 in the assay on E. coli TESEC Mtb Alr (setting [6]).

As for `CN(C)CCCOc1nn(Cc2ccccc2)c2ccccc12` [Benzydamine hydrochloride], the growth is 0.183 ± 0.0043 in assay [1]; 0.193 ± 0.043 with E. coli TESEC Mtb Asd (setting [3]); 0.348 ± 0.023 in the assay with E. coli TESEC Mtb Asd (setting [4]); 0.404 ± 0.0075 in the assay on E. coli TESEC Mtb Alr (setting [5]); 0.283 ± 0.021 in the assay with E. coli TESEC Mtb Alr (setting [6]).

For the compound `Nc1nnc(-c2cccc(Cl)c2Cl)c(N)n1` [Lamotrigine], the growth in assay [1] is 0.14 ± 0.0084; in the assay with E. coli TESEC Mtb Asd (setting [3]) it was 0.236 ± 0.025; in the assay on E. coli TESEC Mtb Asd (setting [4]), 0.168 ± 0.019; in assay [2], 0.46 ± 0.021; in the assay on E. coli TESEC Mtb Alr (setting [5]), 0.413 ± 0.029; in the assay on E. coli TESEC Mtb Alr (setting [6]) it was 0.386 ± 0.029.

`CCN(CC)CCOC(=O)C1(c2ccc([N+](=O)[O-])cc2)CCCC1` [Nitrocaramiphen hydrochloride]: the growth turned out to be 0.235 ± 0.015 in assay [1]; 0.205 ± 0.059 in the assay on E. coli TESEC Mtb Asd (setting [3]); 0.426 ± 0.0056 in the assay on E. coli TESEC Mtb Asd (setting [4]); 0.161 ± 0.01 in the assay with E. coli TESEC Mtb DapB (setting [7]); 0.18 ± 0.017 in the assay with E. coli TESEC Mtb DapB (setting [8]); 0.412 ± 0.017 in the assay on E. coli TESEC Mtb Alr (setting [5]). This compound also registered a growth in the assay on E. coli TESEC Mtb Alr (setting [6]) of 0.324 ± 0.03.

For `Nc1nc2ccc(OC(F)(F)F)cc2s1` [Riluzole hydrochloride], the growth stood at 0.176 ± 0.007 in assay [1]; 0.388 ± 0.01 in the assay on E. coli TESEC Mtb Asd (setting [3]); 0.208 ± 0.02 in the assay with E. coli TESEC Mtb Asd (setting [4]); 0.241 ± 0.005 with E. coli TESEC Mtb DapB (setting [7]); 0.241 ± 0.0089 in the assay with E. coli TESEC Mtb DapB (setting [8]); 0.415 ± 0.014 in the assay on E. coli TESEC Mtb Alr (setting [5]). For the same compound, the growth in the assay on E. coli TESEC Mtb Alr (setting [6]) is 0.419 ± 0.0084.

For the origin of these results see the supplement of paper PMC9262897, “Low-cost anti-mycobacterial drug discovery using engineered E. coli” (Nature Communications, 2022).
